# Source: PubChem BioAssay (Tox21)
# Unmarked numbers belong to inactive results. Inconclusive results are not listed. A call without a number means that no potency is given here. Activity calls are given as the source filed them. Unless noted, the call rests on the fitted dose curve; in most records, active means well fitted curve in the direction sought with a large enough effect in the repeat runs; inconclusive means weak or mixed curves; inactive means no such curve, though single readings can be large; an effect the other way counts as inactive or inconclusive.
# Key:
# [1] = qHTS assay for small molecules that induce genotoxicity in human embryonic kidney cells expressing luciferase-tagged ATAD5 (AID 651632); further: nearly all actives have a fitted effect of over 15% in size
# Outline: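 Luminescence read-out: after 16 hr compound exposure at 37C, ATAD5-luciferase HEK293T cells received Amplite, 30 min RT, then CCD imaging. A rise in signal marks genotoxic stress.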
# [2] = qHTS assay for small molecule agonists of the p53 signaling pathway - cell viability (AID 651633; calls by dose curve; further: nearly all actives have a fitted effect of over 30% in size; further: potency means the concentration at half of the fitted maximal effect;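 on activity change, negative = cytotoxicity: p53RE-bla HCT reporter cells with a stable beta-lactamase p53 reporter; series mostly up to about 83 µM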)
# Outline: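 p53RE-bla cells, seeded at 4,000 per well and rested 5 h at 37 C/5% CO2, received compounds in DMSO for 16 h at 37 C. CellTiter-Glo was then added, and luminescence was read after 30 min at room temperature to gauge cytotoxicity.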
# [3] = qHTS assay for small molecule disruptors of the mitochondrial membrane potential - cell viability (AID 720634; calls by dose curve;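 further: human HepG2 liver cancer cells; series mostly up to about 83 µM; nearly all actives have a fitted effect of over 20% in size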)
# Outline: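 Luminescence from CellTiter-Glo (ATP content) gave viability in HepG2 cells, read in the same wells as the MMP dye assay after 1 hr compound exposure at 37 C.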
# [4] = qHTS assay to test for compound auto fluorescence at 590 nm (red) in HepG2 cells (AID 720674)
# Outline: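 Intrinsic compound fluorescence in the red window (Ex/Em 540/590 nm) is measured in attached HepG2 cells exposed for 1 hr, DMSO vehicle as baseline, benchmarked to Rose Bengal sodium.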
# [5] = qHTS assay to test for compound auto fluorescence at 535 nm (green) in HepG2 cells (AID 720675)
# [6] = qHTS assay to test for compound auto fluorescence at 460 nm (blue) in HEK293 cells (AID 720678)
# Outline: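 Cells were seeded and left to adhere for 4-5 hr at 37C. Compounds were then pin-transferred. After an overnight incubation at 37C under 5% CO2, intrinsic fluorescence at 405/460 nm was measured and referenced to triamterene.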
# [7] = qHTS assay to test for compound auto fluorescence at 590 nm (red) in HEK293 cells (AID 720679)
# Outline: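 Each well held 2,000 HEK293 cells in medium containing 10% dialyzed FBS. Following 4-5 hr attachment at 37C, 23 nL test compound or DMSO was added; plates sat overnight, and red fluorescence (540/590nm) was recorded.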
# [8] = qHTS assay for small molecules that induce genotoxicity in human embryonic kidney cells expressing luciferase-tagged ATAD5 - cell viability (AID 651634; calls by dose curve; further: nearly all actives have a fitted effect of over 25% in size; further: potency means the concentration at half of the fitted maximal effect)
# Outline: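 HEK293T ATAD5-luc cells, 2,000/well; compound 15.5 hr, 37C/5% CO2; CellTiter-Fluor 30 min, 37C; fluorescence read.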
# [9] = qHTS assay for small molecule disruptors of the mitochondrial membrane potential (AID 720635); further: potency means the concentration at half of the fitted maximal effect
# Outline: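 HepG2 cells (2,000/well) attached overnight at 37C, then took compound for 1 hr at 37C, 5% CO2. Mito-MPS dye was added for 30 min; fluorescence was read at 490/535 nm (monomers) and 540/590 nm (aggregates).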
smiles,measurement,setting,value
CC(CN(CCN(CC(C)OCCO)CC(C)OCCO)CC(C)OCCO)OCCO (configuration not stated),Potency,[1],inactive
same,Potency,[2],inactive
same,outcome,[3],inactive
same,outcome,[4],inactive
same,outcome,[5],inactive
same,Potency,[6],inactive
same,outcome,[7],inactive
CCN(CC)C(=O)/C(C#N)=C/c1cc(O)c(O)c([N+](=O)[O-])c1,Potency,[2],inactive
same,Potency,[8],26.6 µM (active)
same,outcome,[4],inactive
same,outcome,[5],inactive
same,Potency,[6],inactive
same,outcome,[7],inactive
CC1CCC(C(C)CS)CC1S (configuration not stated),Potency,[1],inactive
same,Potency,[2],54.5 µM (active)
same,Potency,[9],inactive
same,outcome,[4],inactive
same,outcome,[5],inactive
same,Potency,[6],inactive
same,outcome,[7],inactive
CN1CCCN(C(c2ccccc2)c2ccc(Cl)cc2)CC1 (configuration not stated),Potency,[8],inactive
same,outcome,[3],inactive
same,outcome,[4],inactive
same,outcome,[5],inactive
same,Potency,[6],inactive
same,outcome,[7],inactive
COc1cc(NC(C)CCCN)c2ncccc2c1 (configuration not stated),Potency,[1],inactive
same,"fluorescence, relative to Rose Bengal",[4],-0.0926% [at 18.6 µM]
same,"fluorescence, % of fluorescein control",[5],-0.0145% [at 18.6 µM]
same,"fluorescence, % of triamterene",[6],1.22% [at 18.6 µM]
same,"fluorescence, % of fluorescent control",[7],-0.0138% [at 18.6 µM]
CC(C)(C)CCCCCCOC(=O)c1ccccc1C(=O)OCCCCCCC(C)(C)C,Potency,[1],inactive
same,Potency,[8],inactive
same,outcome,[3],inactive
same,outcome,[4],inactive
same,outcome,[5],inactive
same,Potency,[6],inactive
CCOC(=O)c1ccc(NC(=O)CN2CCCCC2)cc1,Potency,[2],inactive
same,Potency,[8],inactive
same,outcome,[3],inactive
same,Potency,[9],inactive
same,outcome,[4],inactive
same,outcome,[5],inactive
same,Potency,[6],inactive
same,outcome,[7],inactive
CNC1CCCN(c2c(F)cc3c(=O)c(C(=O)O)cn(C4CC4)c3c2OC)C1 (configuration not stated),Potency,[1],inactive
same,Potency,[8],inactive
same,outcome,[3],inactive
same,Potency,[9],inactive
same,outcome,[4],inactive
same,outcome,[5],inactive
same,Potency,[6],inactive
O[C@@H](CNC[C@H](O)[C@H]1CCc2cc(F)ccc2O1)[C@@H]1CCc2cc(F)ccc2O1,Potency,[1],inactive
same,Potency,[8],inactive
same,outcome,[3],inactive
same,outcome,[4],inactive
same,outcome,[5],inactive
same,Potency,[6],inactive
same,outcome,[7],inactive
c1ccc(CCCc2ccncc2)cc1,Potency,[2],inactive
same,outcome,[3],inactive
same,Potency,[9],10.9 µM (active)
same,outcome,[4],inactive
same,outcome,[5],inactive
same,Potency,[6],inactive
same,outcome,[7],inactive
Nc1cccc2c(N)cccc12,Potency,[2],inactive
same,Potency,[8],inactive
same,Potency,[9],0.864 µM (active)
same,outcome,[4],inactive
same,outcome,[5],inactive
same,Potency,[6],inactive
same,outcome,[7],inactive
Nc1ccc(F)cc1,Potency,[2],inactive
same,Potency,[8],inactive
same,outcome,[3],inactive
same,outcome,[4],inactive
same,outcome,[5],inactive
same,Potency,[6],inactive
O=C(O)c1cccc(C[C@@H]2COc3ccc(OCc4nc5cc(F)ccc5s4)cc3[C@@H]2O)c1,Potency,[2],inactive
same,Potency,[8],inactive
same,outcome,[3],inactive
same,Potency,[9],54.5 µM (active)
same,outcome,[4],inactive
same,outcome,[5],inactive
same,Potency,[6],inactive
same,outcome,[7],inactive
Oc1ccc2c(c1)Cc1ccccc1-2,Potency,[8],inactive
same,Potency,[9],27.3 µM (active)
same,outcome,[4],inactive
same,outcome,[5],inactive
same,Potency,[6],inactive
same,outcome,[7],inactive
O=C1CC[C@@H](C(=O)O)N1,Potency,[2],inactive
same,Potency,[8],inactive
same,outcome,[4],inactive
same,outcome,[5],inactive
same,Potency,[6],inactive
same,outcome,[7],inactive
Cc1ccc2c(c1[N+](=O)[O-])C(=O)c1ccccc1C2=O,Potency,[2],inactive
same,outcome,[3],inactive
same,Potency,[9],1.2 µM (active)
same,outcome,[4],inactive
same,outcome,[5],inactive
same,Potency,[6],inactive
CN1C(CSCC(F)(F)F)Nc2cc(Cl)c(S(N)(=O)=O)cc2S1(=O)=O (configuration not stated),Potency,[1],inactive
same,Potency,[8],inactive
same,outcome,[3],inactive
same,Potency,[9],inactive
same,outcome,[4],inactive
same,outcome,[5],inactive
same,Potency,[6],inactive
same,outcome,[7],inactive
CC[C@H]1OC(=O)[C@H](C)[C@@H](O[C@H]2C[C@@](C)(OC)[C@@H](O)[C@H](C)O2)[C@H](C)[C@@H](O[C@@H]2O[C@H](C)C[C@H](N(C)C)[C@H]2O)[C@](C)(O)C[C@@H](C)/C(=N\OCOCCOC)[C@H](C)[C@@H](O)[C@]1(C)O,Potency,[2],inactive
same,Potency,[8],inactive
same,outcome,[3],inactive
same,Potency,[9],inactive
same,outcome,[4],inactive
same,outcome,[5],inactive
same,Potency,[6],inactive
same,outcome,[7],inactive
COc1ccc(/C=C/C(=O)c2ccc(OC)cc2OC)cc1,Potency,[2],inactive
same,outcome,[3],inactive
same,Potency,[9],13.3 µM (active)
same,outcome,[4],inactive
same,outcome,[5],inactive
same,Potency,[6],inactive
same,outcome,[7],inactive
CCN(Cc1cccc(S(=O)(=O)O)c1)c1ccc(C(=C2C=CC(=[N+](CC)Cc3cccc(S(=O)(=O)O)c3)C=C2)c2ccc(O)cc2S(=O)(=O)[O-])cc1,Potency,[1],inactive
same,Potency,[8],33.1 µM (active)
same,outcome,[4],inactive
same,outcome,[5],inactive
same,Potency,[6],inactive
same,outcome,[7],inactive
C=CCOC(=O)COCCC(C)C,Potency,[1],inactive
same,Potency,[8],inactive
same,outcome,[3],inactive
same,outcome,[4],inactive
same,outcome,[5],inactive
same,Potency,[6],inactive
same,outcome,[7],inactive
Cc1ccccc1S(N)(=O)=O,Potency,[2],inactive
same,outcome,[3],inactive
same,outcome,[4],inactive
same,outcome,[5],inactive
same,Potency,[6],inactive
same,outcome,[7],inactive
O=C1OC(=O)c2c(Br)c(Br)c(Br)c(Br)c21,Potency,[2],inactive
same,Potency,[8],inactive
same,Potency,[9],inactive
same,outcome,[4],inactive
same,outcome,[5],inactive
same,Potency,[6],inactive
same,outcome,[7],inactive
O=C(/C=C/c1ccc([N+](=O)[O-])cc1)c1ccccc1,Potency,[2],68.7 µM (active)
same,Potency,[8],inactive
same,outcome,[3],inactive
same,Potency,[9],30.7 µM (active)
same,outcome,[4],inactive
same,outcome,[5],inactive
same,Potency,[6],inactive
same,outcome,[7],inactive
Cc1cc([N+](=O)[O-])ccc1N,Potency,[1],inactive
same,Potency,[2],inactive
same,outcome,[3],inactive
same,outcome,[4],inactive
same,outcome,[5],inactive
same,Potency,[6],inactive
same,outcome,[7],inactive
CCN(CC)CCOc1ccccc1C(=O)CCc1ccccc1,Potency,[2],inactive
same,outcome,[4],inactive
same,outcome,[5],inactive
same,Potency,[6],inactive
same,outcome,[7],inactive
O=C(c1ccccc1)C1CCC1,Potency,[1],inactive
same,Potency,[2],inactive
same,outcome,[3],inactive
same,Potency,[9],inactive
same,outcome,[4],inactive
same,outcome,[5],inactive
same,Potency,[6],inactive
same,outcome,[7],inactive
CCCCCc1ccco1,Potency,[2],39.8 µM (active)
same,Potency,[8],inactive
same,outcome,[3],inactive
same,Potency,[9],44.7 µM (active)
same,outcome,[4],inactive
same,outcome,[5],inactive
same,Potency,[6],inactive
same,outcome,[7],inactive
CCCCCCCC(=O)Oc1c(Br)cc(C#N)cc1Br,Potency,[1],inactive
same,Potency,[2],inactive
same,Potency,[9],12.1 µM (active)
same,outcome,[4],inactive
same,outcome,[5],inactive
same,Potency,[6],inactive
same,outcome,[7],inactive
CCC(Cl)CC(Cl)C(Cl)C(Cl)C(Cl)C(C)Cl (configuration not stated),activation,[1],8.79% [at 17.9 µM]
same,"activity change, negative = cytotoxicity",[3],-14.9% [at 17.9 µM]
same,"fluorescence, relative to Rose Bengal",[4],0.266% [at 13.4 µM]
same,"fluorescence, % of fluorescein control",[5],-0.0606% [at 13.4 µM]
same,"fluorescence, % of triamterene",[6],0.1% [at 13.4 µM]
same,"fluorescence, % of fluorescent control",[7],-0.173% [at 13.4 µM]
CO[C@@H]1[C@@H](OC)[C@H](C)[C@@](O)(CC(=O)O)O[C@H]1[C@H](C)[C@H]1O[C@@]2(CC[C@@](C)([C@H]3CC[C@@](C)([C@@H]4O[C@@H]([C@H]5O[C@](C)(O)[C@H](C)C[C@@H]5C)C[C@@H]4OC4C[C@H](OC)[C@@H](OC)[C@H](C)O4)O3)O2)C[C@H](O)[C@H]1C (some centres not stated),Potency,[2],inactive
same,Potency,[8],1.19 µM (active)
same,outcome,[3],inactive
same,outcome,[4],inactive
same,outcome,[5],inactive
same,Potency,[6],inactive
same,outcome,[7],inactive
CCCCCCCCCCCSCC(=O)O,Potency,[1],inactive
same,Potency,[8],inactive
same,outcome,[3],inactive
same,outcome,[4],inactive
same,outcome,[5],inactive
same,Potency,[6],inactive
same,outcome,[7],inactive
Cc1ccc(S(=O)(=O)NC(=O)NC2CCCCC2)cc1,Potency,[1],inactive
same,Potency,[2],inactive
same,outcome,[3],inactive
same,Potency,[9],inactive
same,outcome,[4],inactive
same,outcome,[5],inactive
same,Potency,[6],inactive
same,outcome,[7],inactive
Cc1ccc2c(c1)CCCN2,Potency,[8],inactive
same,outcome,[3],inactive
same,Potency,[9],inactive
same,outcome,[4],inactive
same,outcome,[5],inactive
same,Potency,[6],inactive
same,outcome,[7],inactive
